Source: PubChem BioAssay
GLP1R ag: GLP-1 receptor (human) agonism; P43220; HEK293 GLP-1R CRE-luciferase, luminescence, 4-6 h; cells express a hypersensitive GLP-1R form; Potency, µM (highest dose often 45.6 µM), inactives show at the highest dose activation, actives largely listed as activators; hit rate 0.007% among 380,000; AID 624172; note: % of control where 0% means no effect
Target sequence (P43220 whole entry, looked up): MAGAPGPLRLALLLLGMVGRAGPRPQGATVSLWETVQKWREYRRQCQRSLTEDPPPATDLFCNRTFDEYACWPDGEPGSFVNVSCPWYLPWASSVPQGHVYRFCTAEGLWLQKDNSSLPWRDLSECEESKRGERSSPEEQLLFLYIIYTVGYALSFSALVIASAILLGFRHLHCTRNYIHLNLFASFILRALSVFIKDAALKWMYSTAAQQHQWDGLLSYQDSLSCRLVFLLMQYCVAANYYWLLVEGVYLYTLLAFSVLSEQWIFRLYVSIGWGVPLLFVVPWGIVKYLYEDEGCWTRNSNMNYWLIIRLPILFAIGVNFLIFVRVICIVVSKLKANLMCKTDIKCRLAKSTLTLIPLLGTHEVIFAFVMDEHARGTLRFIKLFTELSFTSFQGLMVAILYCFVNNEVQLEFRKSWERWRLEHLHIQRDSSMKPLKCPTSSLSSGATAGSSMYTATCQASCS
HEK293 tox: cytotoxicity in counter-screen for GLP-1R inverse agonists; HEK293 cAMP-luciferase reporter cells, luminescence, 24 h; Potency, µM (top dose mostly 38.3 µM), for the others: at the top dose activity change, negative = inhibition, actives largely listed as inhibitors; hit rate 0.13% among 410,000;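 note: loss of luciferase light is scored as toxicity; % is set by controls: 0 for no effect and ±100 for the full control effect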
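Quantitative HTS format, 1536 wells, 200 cells/uL seeded. Compounds: 23 nL, 24 h, 37 °C. Detection: luciferase reagent, luminescence at 12 min RT; decreased signal taken as cytotoxic.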
BRCA1 expr up: increases BRCA1 expression; MCF7-BRCA1-FFLuc reporter, luminescence, 48 h; response scale: scaled: vehicle 0%, 10 µM genistein 100%; Potency, µM (titrated, usually from 46.1 µM), without a hit: top-dose activation, actives largely listed as activators; hit rate 1.1% among 380,000; AID 624202; note: nearly all actives have a fitted effect of over 80% in size
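MCF7-BRCA1-FFLuc cells, 2000/well in phenol-red-free MEM, attached 2 h then treated 48 h at 37 C. Luciferase luminescence read 15 min after reagent; normalized to genistein maximum activation (10microM) and DMSO, concentration-response fitted.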
GLP1R inv ag: inverse agonists of human GLP-1 receptor; P43220; HEK293 GLP-1R CRE-luciferase, luminescence, 24 h; GLP-1R form is constitutively active; Potency, µM (doses to about 38.3 µM), for the others: at the top dose activity change, negative = inhibition, hits mostly inhibitors; hit rate 1.6% among 410,000; AID 624417; note: % is set by controls: 0 for no effect and ±100 for the full control effect; nearly all actives have a fitted effect of over 55% in size
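Inverse agonism was detected as reduced cAMP-driven luciferase luminescence after 24 h compound treatment. The cells were HEK293 clones expressing constitutively active human GLP-1R with the reporter. Reporter-only and GPR119 cell lines served as counterscreen controls.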
Numbers without * were called inactive; ? = inconclusive; / = no result given; [ ] = dose if it differs, or a comment. Only some compounds are listed: those with a hit (about 2.6% of all), similar ones and a draw of the others. Calls come from the whole dose curve; as a rule, active = well fitted curve in the direction sought with a large enough effect; inconclusive = small, poorly fitted or top-dose-only effect, or another doubt; inactive = no such curve, though single readings can be large; an effect the other way counts as inactive or inconclusive. Potency is the fitted concentration of half-maximal effect.

SMILES	GLP1R ag	HEK293 tox	BRCA1 expr up	GLP1R inv ag
COc1ccc(-c2cc(C(=O)NCc3ccc(F)cc3)no2)cc1	/	-8%	/	6%
COCCNC(=O)c1noc2c1CCc1cc(OC)ccc1-2	8%	-1%	2.2µM*	0%
CCCN(CC(=O)Nc1ccccc1C)C(=O)CCCNC(=O)c1ccc(Cl)cc1	17%	-2%	-8%	-13%
c1ccc(CSc2nnc(-c3cccs3)o2)cc1	2%	12%	?	5%
Cc1occc1C(=O)NNC(=O)C1CCCC1	-1%	-1%[7.66 µM]	-3%	3%[7.66 µM]
CCNC(=O)COc1ccc(Br)cc1Cl	6%	11%	47%	2%
NC(=O)C1CCN(c2nc(-c3ccc4ccccc4c3)cs2)CC1	2%	/	13µM*	/
COc1ccc(-c2nc(SC)n(S(=O)(=O)c3ccccc3)n2)cc1	-1%	4%	10µM*	-16%
CCC(C)Sc1ccc(-c2nc3ccc(C)cn3c2NCc2ccccc2)cc1OC (centres undefined)	-4%	-25%	-34%	2.8µM*
CCOc1ccc(NC(=S)NC(=O)c2ccco2)cc1	9%	?	7.1µM*	?
C=CCOc1cccc(/C=C2\C(=O)N(Cc3ccc(C)cc3)C(C)=C2C(=O)OC)c1	9%	-26%	-46%	4.5µM*
O=C(COC(=O)c1c(F)cccc1F)Nc1cccc(S(=O)(=O)N2CCCCC2)c1	0%	2%	2%	4%
Cc1cc(C)nc(NC(=O)/C=C/c2cccs2)c1	-2%	3%	76%	?
COc1cccc(-c2nnc(SCC(=O)N3CC(C)CC(C)C3)o2)c1 (centres undefined)	-7%	4%	7%	11µM*
N#CC1c2ccccc2-c2ccccc2N1C(=O)c1ccccc1 (centres undefined)	17%	-23%	-60%	7.1µM*
Cc1cnc(NC(=O)c2sc(Nc3ccccc3)nc2N)o1	11%	-6%	13µM*	?
CCOc1ccc(-c2nnc(-c3ccccc3)o2)cc1	-13%	-3%	?	5µM*
Cc1ccc(N2CC(c3nnc(NC(=O)c4ccco4)s3)CC2=O)cc1Cl (centres undefined)	/	4%	/	7%
COCCNC(=O)c1ccc2c(Cl)c3c(nc2c1)CCC3	6%	2%	5µM*	-20%
CC1=C/C(=N\NC(=S)Nc2cccnc2)CC(C)(C)C1	9%	1µM*	-26%	4µM*
CC[N+]1(CC)CCC(=C(c2ccccc2)c2ccccc2)C1C (centres undefined)	-1%	/	/	/
CCOc1ccc2[nH]c(=O)c(CN(Cc3cccs3)Cc3nnnn3C(C)(C)CC)cc2c1	1%	11µM*	-83%	?
O=C(CS(=O)(=O)c1ccccc1)Nc1ccc(Cl)cn1	8%	-11%	27%	23%
Cc1cc(/C=C/c2c(C)cnc3ccccc23)ccc1N(C)C	/	/	-51%	/
C=C[C@H]1CN2CCC1C[C@@H]2C(O)c1ccnc2ccc(OC)cc12 (some centres undefined)	/	/	-16%	/
SMILES	GLP1R ag	HEK293 tox	BRCA1 expr up	GLP1R inv ag
CC1CCCCN1C(=O)CSc1nc2ccccc2nc1Cc1ccc(Cl)cc1 (centres undefined)	/	1%	/	5µM*
CCCCN(CC)CCNC(=O)c1cn(-c2ccc(Cl)cc2)c(=O)c2ccccc12	7%	-29%	0%	10µM*
Cc1ccc(OCC(=O)Nc2cccc(OCc3cc(=O)n4cccc(C)c4n3)c2)cc1C	/	-10%	/	1%
O=C1CC(=O)Nc2cc(S(=O)(=O)Nc3ccc(Cl)c(C(F)(F)F)c3)ccc2N1	-6%	-4%	-2%	13%
CC1(C)CC(NS(=O)(=O)c2ccc(F)cc2)CC(C)(C)N1	1%	5%	0%	-9%
CCc1nc2ccc(C(=O)N(C)CCCN(C)C)cn2c1N(C)C(=O)C1CCCCC1	2%	2%	-9%	3%
Cn1nnnc1SCCCNCc1ccc(-c2ccc(Br)cc2)o1	/	-7%	/	?
C[C@H](NC(=O)c1nc[nH]c1C(=O)N[C@@H](Cc1ccccc1)C(=O)OC(C)(C)C)C(=O)OC(C)(C)C	2%	-27%	-33%	?
Oc1ccc(COCc2ccccc2)c2cccnc12	0%	7%	-60%	10µM*
COc1ccc(CN(CCC(c2ccc(F)cc2)C2CCOC(C)(C)C2)C(=O)c2ccco2)cc1 (centres undefined)	0%	?	-95%	?
COc1ccc(NC(=O)N2CCc3c([nH]c4ccc(OC)cc34)C2c2ccc(OC)cc2)cc1 (centres undefined)	/	-8%	/	?
Cc1nn(-c2ccc(N3CCCCC3)nn2)c(C)c1CCC(=O)Nc1ccc(F)cc1	-4%	-12%	94%	?
Cc1ccc2c(c1)cc1c(=O)n(CC(=O)NCc3ccco3)nc(C)n12	/	2%	/	4%
COc1ccc(-c2nsc3c(N4CCCCC4C)ncnc23)cc1 (centres undefined)	-12%	39%	-77%	0.28µM*
CC(C)NC(=O)c1ccc(CSCc2ccccc2Cl)o1	12%	-20%	7%	8.9µM*
COc1ccccc1CN(Cc1nc2ccccc2c(=O)[nH]1)C(=O)Nc1ccccc1C	3%	?	-1%	0%
COc1ccc(CN2C(=O)N(c3cccc(C)c3)C(=O)C2CC(=O)Nc2ccc(F)cc2)cc1OC (centres undefined)	3%	9%	-7%	23%
COCCCNC(=O)COc1ccc(Br)cc1Cl	5%	-6%	13µM*	22%
COc1ccc(C(C)C)cc1S(=O)(=O)NCCc1c(C)[nH]c2ccc(C)cc12	/	2%	/	11µM*
Cc1cccc(C)c1NC(=O)Cn1nc(C)c2sc3ccccc3c2c1=O	/	-2%	/	3%
O=C(N[C@H]1/C=C\[C@@H](O)CCCC1)OCc1ccccc1	-3%	0%	4.5µM*	-12%
Cc1ccc(C)c(NC(=S)c2ccc3ccccc3n2)c1	4%	2.8µM*	64%	5.6µM*
COc1ccc2c(c1)C=C/C2=C/c1ccc(N(C)C)cc1	/	/	80%	/
NC(=S)NN=C1CCC(C2CCCCC2)CC1 (centres undefined)	14%	?	-45%	2.2µM*
CCc1ccc(Nc2ncnc3nc[nH]c23)cc1	1%	-6%	?	-15%
SMILES	GLP1R ag	HEK293 tox	BRCA1 expr up	GLP1R inv ag
Nc1nonc1-c1noc(CCCN2C(=O)c3ccccc3C2=O)n1	-1%	10%	4.5µM*	26%
Cc1ccccc1/C=C1\CCCc2ccccc2C1=O	0%	-1%	7.1µM*	?
CCN(C(=O)Cn1nnc2sc3c(c2c1=O)CCC(C(C)(C)C)C3)c1cccc(C)c1 (centres undefined)	/	7%	/	-1%
CCc1ccc([C@@H]2C[C@H]3[C@@H](CN2S(=O)(=O)c2ccc(C)cc2)C(=O)C[C@@H](c2ccc(Cl)cc2)N3S(=O)(=O)c2ccc(C)cc2)cc1	-3%	4%	-10%	1%
Cc1ccsc1C(=O)OCC(=O)c1ccc[nH]1	5%	0%	5.6µM*	-6%
Cc1ccc(C2=N/C(=C/N3CCOCC3)C(=O)O2)cc1	6%	19%	8.9µM*	61%
